In PubChem BioAssay AID1159580 (chemical genetic matrix, 2015):
Out of some 5,500 compounds screened, about 2,000 (36%) were called active. Not shown: some 18% with an inconclusive outcome. Cut-off read from the data, not from the text of the source: active = normalized growth mostly below about 0.91 (no sharp cut-off); inconclusive = no clear call, values can overlap the other calls; inactive = mostly above about 0.92. Some of the results follow.

Assay: chemical genetic growth profiling, strain panel (AID 1159580);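 note: tested at 20 µM; growth read once vehicle control cultures reached saturation at 30 °C; 1 = growth at the plate median or of vehicle wells; lower values mean less growth of the strain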
Conditions: S. cerevisiae deletion strains, growth OD

Measured: normalized growth

NCC#Cc1ccccc1
inactive: locus YAL013W, strain DEP1, stronger effect = lower value 1.04 | locus YAL040C, strain CLN3, stronger effect = lower value 0.989 | locus YCL061C, strain MRC1 (second series), stronger effect = lower value 1.01 | locus YDR150W, strain NUM1, stronger effect = lower value 1.02 | locus YDR363W, strain ESC2, stronger effect = lower value 1.02 | locus YER002W, strain NOP16, stronger effect = lower value 1 | locus YGR229C, strain SMI1, stronger effect = lower value 1.07 | locus YMR263W, strain SAP30, stronger effect = lower value 1 | locus YMR307W, strain GAS1, stronger effect = lower value 1.01 | locus YNL128W, strain TEP1, stronger effect = lower value 1.01 | locus YNL153C, strain GIM3, stronger effect = lower value 1.15 | locus YNL175C, strain NOP13, stronger effect = lower value 1.01 | locus YNL197C, strain WHI3, stronger effect = lower value 1.01 | locus YNL224C, strain SQS1, stronger effect = lower value 1.01 | locus YOR083W, strain WHI5 (second series), stronger effect = lower value 1.01 | locus YPL055C, strain LGE1, stronger effect = lower value 1.04
